Reference: ChEMBL document CHEMBL3988442, “University of Dundee, Small-Polar-MMV Screening Library” (2021)

Assays:
[1] = biological target: T1, Aspartate--tRNA(Asp/Asn) ligase (Mycobacterium tuberculosis (strain ATCC 25618 / H37Rv)) (UniProt P9WFW3); assay: Assay for Asp RNA synthetase-1 from Mycobacterium tuberculosis; format: functional; set-up: scale not given: direction of the effect not stated beside the values; details: 30 µM; also: in the data most compounds retested in dose-response had high values
T1 sequence (whole entry): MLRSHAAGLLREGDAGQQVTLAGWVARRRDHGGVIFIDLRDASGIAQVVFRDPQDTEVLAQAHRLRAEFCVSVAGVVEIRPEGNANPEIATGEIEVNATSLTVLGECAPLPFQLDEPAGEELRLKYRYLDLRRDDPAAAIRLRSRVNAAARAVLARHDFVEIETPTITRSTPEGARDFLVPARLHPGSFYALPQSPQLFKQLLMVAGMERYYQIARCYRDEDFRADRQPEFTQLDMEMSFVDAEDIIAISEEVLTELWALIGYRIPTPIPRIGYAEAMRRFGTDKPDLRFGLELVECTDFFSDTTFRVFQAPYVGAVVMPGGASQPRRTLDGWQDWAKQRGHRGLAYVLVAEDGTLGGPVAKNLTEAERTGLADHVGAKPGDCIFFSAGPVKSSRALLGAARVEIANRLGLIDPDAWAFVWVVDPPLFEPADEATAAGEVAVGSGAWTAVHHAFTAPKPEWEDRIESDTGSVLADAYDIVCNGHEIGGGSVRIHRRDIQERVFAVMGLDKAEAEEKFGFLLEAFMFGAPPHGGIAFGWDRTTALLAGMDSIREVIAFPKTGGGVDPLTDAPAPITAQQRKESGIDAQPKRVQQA

[2] = biological target: Shiga toxin 2 (Escherichia coli O157:H7) (UniProt P09385+P09386); assay: E. coli 0.157:H7 Shiga Toxin SOP - stx2 screening assay; format: functional; set-up: scale not given: direction of the effect not stated beside the values; details: 30 µM

Structure (SMILES)	Percent Effect [1] [%]	Percent Effect [2] [%]
O=C(N1CCOCC1)[C@@]12CCO[C@@H]1CCN(CCN1CCCCC1)C2	3.6	-37.5
CCC(=O)N1CCc2nc3cc(OC)c(OC)cc3c(=O)n2CC1	-5.4	-7.9
CC(C(=O)NCCCn1ccnc1)n1cc(Br)cn1 (configuration not stated)	3.33	-54.3
CNC(=O)CN(C)c1nc(-c2ccncc2)nc2c1CCN(C(C)=O)C2	-1.03	-0.42
Oc1cc(CCC2CCCCN2)cc(-c2ccncc2)c1 (configuration not stated)	2.44	-42.2
Cc1cc(CN2CCN(C(=O)Nc3cccnc3)CC2)on1	-2.97	26.4
NCCn1nc(C2CCN(Cc3ccc(Cl)c(Cl)c3)C2)c2nccnc21 (configuration not stated)	-4	-105
Cc1ccc(C(=O)O)cc1S(=O)(=O)Nc1nn(-c2ccccc2)cc1C	5.61	3.87
CCCc1ncc(C(=O)N2CCOC(c3nc(C)n[nH]3)C2)s1 (configuration not stated)	0.888	2.31
Cn1cnc2c1C(COCC1CC1)CN(C(=O)Cc1ccsc1)C2 (configuration not stated)	0.364	-17.9
CNC(=O)c1ccc(C(=O)N2CCCC2c2cnn(C)c2)cn1 (configuration not stated)	-5.79	-8.21
COCCc1noc(CN(C)C(=O)c2cccc(N3CCCC3=O)c2)n1	3.06	3.89
CCOc1ccc(CC(=O)N2CCN(c3nccn3C)CC2)cc1	5.09	-64.2
Cn1ccnc1CN1C[C@@H](CN2CCC(CO)CC2)[C@@H](CO)C1	-1.77	12.7
Cc1c(C2CCCN(C(=O)Cc3ccccn3)C2)n2c(nc1=O)CCC2 (configuration not stated)	2.63	-14.2
CC(C)c1nc(C2CCCN2CC(=O)Nc2nncs2)no1 (configuration not stated)	-6.57	9.9
CN(C)c1ccc(CN(CCCn2ccnc2)Cc2c[nH]cn2)cc1	0.194	-38.9
CN(C)C(=O)N1CCN(C(=O)C(c2ccccc2F)N(C)C)CC1 (configuration not stated)	0.752	-3.65
O=C(Cc1ccc2c(c1)OCO2)N1CCN(c2cnccn2)CC1	-3.06	19
Fc1cnc(N2CCOC3(CCN(Cc4ccsc4)CC3)C2)nc1	14.1	-18
CC(C(=O)N1CCc2ccccc2C1)n1cc(Br)cn1 (configuration not stated)	2.59	-59.4
COCC(C)N(C)C(=O)c1nc(S(C)(=O)=O)n2ccccc12 (configuration not stated)	-0.433	-13.2
COCCN1CCN(C(C)C(=O)Nc2ccnn2C(C)C)CC1 (configuration not stated)	0.69	-2.27
CC(C)(C)OC(=O)N1CCCC[C@H]1C(=O)NCc1nccs1	-1.06	-16.6
O=C(c1cccc2[nH]ncc12)N1CCCC1c1noc(C2CC2)n1 (configuration not stated)	-4.54	0.232
CN(C)C(=O)c1cccc(NC(=O)N(CCO)Cc2ccsc2)c1	-4.93	-18.5

Structure (SMILES)	Percent Effect [1] [%]	Percent Effect [2] [%]
OC(CNCCn1cccn1)c1ccc2c(c1)OCCO2 (configuration not stated)	-4.48	3.64
COc1ccc(NCc2nc(=O)n(CCC(C)C)[nH]2)cc1	-2.01	5.42
CC(Cn1ccnc1)NC(=O)C1(c2ccc3c(c2)OCCO3)CCCC1 (configuration not stated)	-0.0286	-20.7
Cc1ccc(C(C)NC(=O)Cc2c(C)nc3c(c2C)c(=O)[nH]n3C)o1 (configuration not stated)	18.6	-15.3
COCC1c2c(cnn2CC2CCOCC2)CCN1Cc1ccoc1 (configuration not stated)	0.211	-9.29
Cc1ccc(S(=O)(=O)NC2CC2)cc1C	-2.59	-0.587
Cc1nc(C)n(CC2CCCCN2CCCS(=O)(=O)N(C)C)n1 (configuration not stated)	1.48	-34.2
COCc1noc(C2(c3ccc(Br)cc3)CCOCC2)n1	0.524	-0.633
CC(C)c1cc(C(F)(F)F)n2nc(CCC(=O)O)nc2n1	-1.46	52.4
CC(CNCc1ccncc1)Oc1ccccn1 (configuration not stated)	-2.38	-57
Cc1ccccc1-c1noc(CN2CCn3c(nnc3C3CC3)C2)n1	-0.7	-48.8
Cc1ccccc1C1(CNC(=O)NCCc2nnc3n2CCC3)CC1	-1.38	-0.461
COc1ncccc1NC(=O)NC1CCOc2ccccc21 (configuration not stated)	-3.76	-5.5
Cc1cccc(NC(=O)Cn2ncc(SCC(N)=O)c(Cl)c2=O)c1C	-2.73	5.03
COc1cccc(S(=O)(=O)N2CCC(O)(CN(C)C)C2)c1 (configuration not stated)	-0.221	11.2
Cc1csc(C2CCCCN2C(=O)CN(C)Cc2ccccc2)n1 (configuration not stated)	-3.92	8.13
O=C(Nc1ccnc(OC2CCOC2)c1)c1cc(F)ccc1F (configuration not stated)	-4.18	-63.1
CC(Cn1cccn1)NC(=O)N1CCN(Cc2cccs2)CC1 (configuration not stated)	-5.57	-23.7
Cc1ccc(C(=O)Nc2cc(C(C)C)n[nH]2)cn1	2.73	1.39
CC1CN(CC(=O)NC(=O)NCc2ccccc2)CCO1 (configuration not stated)	-6.29	-0.513
Cc1ccoc1-c1nnc(CNCC2CCCN2c2cccnn2)o1 (configuration not stated)	-2.62	5.85
CS(=O)(=O)NCCCN1CCCC1Cc1ccccc1 (configuration not stated)	-3.08	-0.572
CCS(=O)(=O)CCn1ccc(NC(=O)CCc2cccc(C)c2)n1	2.58	-19.5
Cc1noc(C(C)C)c1C(=O)NCCCOC(C)C	2.01	-6.05
Cc1cn2c(n1)CCC(NC(=O)c1cc(Br)cn1C)C2 (configuration not stated)	-1.87	-34.8
